Only some compounds are listed: those with a hit (about 4.1% of all), similar ones and a draw of the others.
NSD2 HMT inh – inhibitors of human histone methyltransferase NSD2. AID 743445. NSD2 peptide methylation, AlphaScreen, 120 min. O96028. inhibition, % at 12.5 µM. actives 0.54% (n = 310,000); in the data active means inhibition above about 50%
Casp6 inh – inhibitors of human caspase-6 | actives 0.53% (n = 350,000) | P55212 | purified caspase-6, Z-VEID-R110 cleavage fluorescence | inhibition, % at 12.5 µM;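 active means mean inhibition across replicates at least about 35%, with every replicate also reaching that limit, limit read from the data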;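 further: 0% = median of neutral control wells and 100% = no fluorescence left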
Target sequence (P55212 24-179 limits assumed): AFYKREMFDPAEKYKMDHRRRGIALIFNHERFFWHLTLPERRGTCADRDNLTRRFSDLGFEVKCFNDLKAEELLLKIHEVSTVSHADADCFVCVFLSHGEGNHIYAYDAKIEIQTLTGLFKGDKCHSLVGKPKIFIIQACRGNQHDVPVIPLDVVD
Target sequence (P55212 194-293 limits assumed): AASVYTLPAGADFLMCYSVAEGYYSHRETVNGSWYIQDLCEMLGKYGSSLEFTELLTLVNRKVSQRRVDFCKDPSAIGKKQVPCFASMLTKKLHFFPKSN
ALR H2O2 inh – inhibitors of human sulfhydryl oxidase ALR; P55789; purified ALR, DTT oxidation, H2O2 HRP-luminol luminescence; inhibition, % (no concentration beside the values); actives 3.8% (n = 290,000); AID 485317;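 active means mean replicate inhibition above about 79%, with every replicate also reaching it, limit read from the data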
Target sequence (P55789 whole entry, looked up): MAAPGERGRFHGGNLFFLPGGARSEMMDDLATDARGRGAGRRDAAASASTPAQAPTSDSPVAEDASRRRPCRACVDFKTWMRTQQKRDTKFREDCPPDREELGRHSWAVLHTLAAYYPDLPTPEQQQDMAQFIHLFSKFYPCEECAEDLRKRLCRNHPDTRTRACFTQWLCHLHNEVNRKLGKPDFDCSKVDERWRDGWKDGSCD
PglD DTNB – blocks C. jejuni PglD acetyltransferase activity. purified PglD enzyme, DTNB colorimetric CoA detection. inhibition, % at 12.5 µM. actives 0.098% (n = 360,000). AID 602405; in the data active means inhibition above about 16%, passing the limit was not always enough
CFTR F508del cor – CFTR F508del correction in bronchial cells | CFBE cells, YFP halide quenching; stimulated with forskolin plus potentiator P3; % fluorescence drop versus neutral controls | actives 0.36% (n = 350,000) | activity (quench increase), % at 7.58 µM | AID 720511;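 active means mean added fluorescence quench of at least 8% versus neutral control, with both replicates also reaching 8%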;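 further: cells transiently co-express mutant CFTR-F508del with the halide-sensitive YFP; corrector assay measuring rescue of mutant channel to the surface after 24 h compound exposure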
Env fusion inh – inhibitors of HIV Env-mediated cell fusion. inhibition, % at 12.3 µM. HeLa-JRFL Env/CEM21 cell fusion, luciferase. actives 1.1% (n = 360,000);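 active means mean replicate inhibition score of at least 50 and every replicate individually at or above 50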;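 further: 0% = plate neutral controls and 100% = maraviroc near 300 nM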
* hit, by the source's call; ? = inconclusive; . = no result given; [ ] = dose if it differs, or a comment.

SMILES	NSD2 HMT inh	Casp6 inh	ALR H2O2 inh	PglD DTNB	CFTR F508del cor	Env fusion inh
Cc1nc2ccc(NC(=O)c3ccc(S(=O)(=O)N(C)C)cc3)cc2s1	3	1	.	.	2	4
COc1ccc(NC(=O)Nc2ccc3c(c2)C(=O)N([C@H](C)CO)C[C@H](C)[C@@H](CN(C)C(=O)CCC(F)(F)F)OCCCC[C@H](C)O3)cc1	.	.	.	5	-1	1[16.7 µM]
Cc1cc[n+](C(C)C(=O)c2ccc(-c3ccccc3)cc2)cc1 (stereo unspecified)	8	-3	-15	.	4	10
COc1ccccc1/C=N/NC(=O)c1cc2c(OC)c(OC)ccc2[nH]1	-2	2	-3	-1	9.3*	-139
CC(=O)C1=C(O)C(=O)N(Cc2ccccc2)C1c1ccc(N(C)C)cc1 (stereo unspecified)	4	0	96*	2	0	9
O=C(O)CN1C(=O)/C(=C\c2ccccc2OCc2ccccc2)SC1=S	.	11	.	3	-5	-27
Cc1ccc(C(=O)CSc2nc(C(C)C)nc3ccccc23)cc1	-3	1	98*	2	-2	-17
Cc1ccc(S(=O)(=O)N2CC3(C)CN(S(=O)(=O)c4ccc(C)cc4)CC(C)(C2)C3)cc1	-4	-3	-1	5	0	.
COCC(=O)Nc1ccc2c(c1)[C@H]1C[C@H](CC(=O)N(C)C)O[C@@H](CO)[C@H]1O2	.	.	.	2	-1	2[16.7 µM]
O=C(c1cccs1)N1CCN=C1SCc1ccc(Cl)cc1	.	4	?	.	-1	-32
COc1ccccc1NC(=O)C(C)NC(c1ccccc1)c1ccccc1 (stereo unspecified)	-2	-3	-1	-6	-2	59*
COc1ccc(CC(=O)N2CCN=C2SCc2ccc([N+](=O)[O-])cc2)cc1	.	0	99*	.	-3	9
CC(C)COC(=O)N(C)C[C@@H]1OCc2ccccc2-c2c(n(C)c3ccccc23)C(=O)N([C@@H](C)CO)C[C@H]1C	.	2	.	1	1	23[16.7 µM]
COc1ccccc1N1CCN(C2CCCN(C(=O)CCc3c(C)noc3C)C2)CC1 (stereo unspecified)	4	1	94*	4	-2	-2
O=C(C[C@H]1CC[C@@H]2[C@H](COC[C@@H](O)CN2Cc2ccccc2F)O1)NC1CCC1	.	.	.	7	0	-4[16.7 µM]
C[C@H]1CN([C@@H](C)CO)S(=O)(=O)c2ccc(C3=CCCC3)cc2O[C@@H]1CN(C)Cc1cccnc1	.	-1	.	-2	2	5[16.7 µM]
Cc1nnsc1-c1nnc(SCC(=O)c2ccccc2)n1C1CC1	-1	1	84*	-7	1	7
COc1ccc(S(=O)(=O)N2CCN=C2SCc2cccnc2)cc1	-1	-1	99*	.	-1	23
O=S(=O)(c1ccc(Cl)cc1)N1CCN=C1SCc1cccnc1	1	0	97*	.	2	4
C[C@H]1CN([C@@H](C)CO)C(=O)c2cc(-c3ccc(F)cc3)cnc2O[C@@H]1CN(C)C(=O)c1ccncc1	.	.	.	.	-1	4[16.7 µM]
CCNC(=O)Nc1ccc2c(c1)C(=O)N(C)[C@@H]1CC[C@H](CC(=O)N[C@@H](C)c3ccccc3)O[C@H]1CO2	.	5	.	-2	.	-46[16.7 µM]
C[C@@H]1CN([C@H](C)CO)C(=O)c2cccc(NC(=O)c3nc4ccccc4s3)c2O[C@H]1CN(C)C(=O)NC1CCCCC1	.	-1	.	9	1	.
C[C@@H]1CN([C@H](C)CO)C(=O)c2cc(C#Cc3cccc(F)c3)cnc2O[C@H]1CN(C)C(=O)C1CCCCC1	.	7	.	4	6	19[16.7 µM]
COCCNC(=O)C[C@@H]1CC[C@@H]2[C@@H](COc3ccc(NC(C)=O)cc3C(=O)N2C)O1	.	.	.	3	0	-9[16.7 µM]
COc1ccc(CNc2nc3ccccc3n2C(C)C)cc1	0	0	7	-2	-3	8
SMILES	NSD2 HMT inh	Casp6 inh	ALR H2O2 inh	PglD DTNB	CFTR F508del cor	Env fusion inh
C[C@H](CO)N1C[C@H](C)[C@H](CN(C)C(=O)NC2CCCC2)Oc2ncc(-c3cc4ccccc4o3)cc2C1=O	.	-2	.	0	1	12[16.7 µM]
CCCCN(CCCNC(=O)C1CCN(S(=O)(=O)N2CCOCC2)CC1)c1ccccc1	-3	-1	99*	-5	.	.
COc1cc(/C=N/Nc2nc(N3CCCCC3)nc(N3CCCCC3)n2)ccc1OC(=O)c1ccco1	-6	.	-1	.	.	.
O=C(O)COC(=O)Cc1ccccc1Nc1c(Cl)cccc1Cl	.	-3	1	1	16*	-7
CC(C)C#Cc1ccc([C@@H]2[C@@H](CO)N3C(=O)CN(S(=O)(=O)c4ccccc4)C[C@@H]23)cc1	.	3	.	.	12*	.
CC1=CC(=O)C=C(C)C1=NOC(=O)c1cccc([N+](=O)[O-])c1	1	.	100*	.	.	.
CCCC#Cc1ccc([C@@H]2[C@@H](CO)N3C(=O)CN(C(=O)CN4CCOCC4)C[C@@H]23)cc1	.	-1	.	.	0	.
Cc1ccc(C(=O)Nc2ccccc2C(=O)NCc2ccco2)cc1	0	-2	-14	.	-2	.
COc1cc(/C=C2\SC(=S)N(NS(=O)(=O)c3ccc(C)cc3)C2=O)ccc1O	36	11	99*	.	3	14
O=C(O)Cc1c[nH]c2ccccc12	.	-1	-9	-5	2	.
O=c1[nH]n(-c2ccc(Cl)cc2)c2ncccc12	-1	.	99*	-1	.	-67
C[C@H](CO)N1C[C@H](C)[C@H](CN(C)C(=O)Nc2ccc3c(c2)OCO3)Oc2ccc(NC(=O)CCN3CCOCC3)cc2C1=O	.	-1	.	-7	2	.
CCC(=O)N1CCN=C1SCc1ccccc1	.	-2	-8	-3	0	4
CCOc1c(Br)cc(CNc2ccc(N3CCOCC3)cc2)cc1OC	.	-1	98*	-1	-1	13
O=C(NCc1ccc(Cl)cc1)C1CCCN(S(=O)(=O)c2cnc[nH]2)C1 (stereo unspecified)	.	3	94*	-1	-2	-35
Cc1ccc(NC(=O)CN2C(=O)S/C(=C\c3ccc(C(=O)O)cc3)C2=O)cc1	-1	43*	.	-2	1	4
Cc1cc(NS(=O)(=O)c2ccc(NC(=O)Nc3cccc(Cl)c3)cc2)no1	12	1	98*	2	.	-42
CC1=CC2C(C(O)CC3(C)C2CC(C)C32OCOC23COCO3)C2(C)C/C(=C\O)C(=O)C=C12 (stereo unspecified)	7	5	.	.	0	113*
Cc1ccc(NC(=O)CN2C(=O)S/C(=C\c3cc(C)n(-c4cccc(C(=O)O)c4)c3C)C2=O)cc1	-6	39*	22	.	1	0
O=C(CCCN1C(=O)/C(=C\c2ccccc2)SC1=S)Nc1ccc(O)cc1	.	5	3	-3	6	24
